Laboratory results taken from PubChem BioAssay (NCI).
Compounds without any hit were thinned out: in the full panel of roughly 79,000, 15% have a hit. Calls of active or inactive are those of the source. Cut-off read from the data, not from the text of the source: active = growth inhibition above about 70%; inactive = the rest.

Test: NCI Yeast Anticancer Drug Screen. Data for the cln2 rad14 strain (AID 165);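 note: 0% = growth equal to vehicle treated cultures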
Conditions: S. cerevisiae cln2 rad14 strain, at 50.0 µM (retest, dose inferred, filed as 5.0), stronger effect = higher value
In short: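 Relative to vehicle controls, growth inhibition of compound-treated cln2 rad14 yeast was recorded.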

| Structure (SMILES) | growth inhibition |
| --- | --- |
| COC(C)(C)[C@@H]1CCCN1C1=C(C)C(=O)OC1 | 99% (active) |
| COc1ccc(-c2nc(C)[nH]c(=O)c2Cc2c(O)ccc3ccccc23)cc1 | 7% (inactive) |
| C1CCC(CCNCCC2CCCCC2)CC1 | 99% (active) |
| CC1=C(C)C1[N+](=O)[O-] | 68% (inactive) |
| COc1ccc2c(c1)OC(c1ccccc1O)CC2=O (stereo unspecified) | 12% (inactive) |
| CCN(CC)c1ccc(NC(CC(O)c2ccccc2)c2ccccc2)cc1 (stereo unspecified) | -3% (inactive) |
| COc1cc(/C=C/C(=O)c2ccc3ccccc3c2)cc(OC)c1OC | 14% (inactive) |
| C=CC(=C)OC | 8% (inactive) |
| O=C1OC(=O)c2ccc([N+](=O)[O-])c3cccc1c23 | 14% (inactive) |
| CCCOC(=O)CSC#N | 95% (active) |
| CCCCN(CCCC)CCCCCCNc1cc(OC)cc2cccnc12 | 39% (inactive) |
| CN1C(Cl)=NS(=O)(=O)c2ccccc21 | 20% (inactive) |
| COc1cc(C(=O)CBr)c2ccc(Cl)cc2n1 | 97% (active) |
| CCCCCCCCCCCCCCCC(=O)N(CCCN(CC)CC)C(C)CCCN(CC)CC (stereo unspecified) | 99% (active) |
| CC1(c2ccccc2)OC1C(=O)N(c1ccccc1)c1ccccc1 (stereo unspecified) | 97% (active) |
| CCCCCCCNC1CCCc2cc(OC)ccc21 (stereo unspecified) | 54% (inactive) |
| Cc1ccc(S(=O)(=O)NCCSCCSCCNS(=O)(=O)c2ccc(C)cc2)cc1 | -5% (inactive) |
| COc1ccc(C2C3CCCC(C(c4ccc(OC)cc4)N2C)C32NC(=O)NC2=O)cc1 (stereo unspecified) | 97% (active) |
| CC(C)OC1=C(Cl)C(=O)c2c(cccc2[N+](=O)[O-])C1=O | 100% (active) |
| COC(=O)c1nnn(-c2ccc(Cl)cc2Cl)c1C(=O)c1ccc(Cl)c(Cl)c1 | 98% (active) |
| O=Cc1cc2c(s1)C(=O)c1sccc1C2=O | 97% (active) |

Same assay, conditions: S. cerevisiae cln2 rad14 strain, at 50.0 µM, stronger effect = higher value

| Structure (SMILES) | growth inhibition |
| --- | --- |
| O=C1c2ccccc2C(=O)c2sc(Nc3cc(Cl)ccc3Cl)nc21 | 86.5% (active) |
| OCC(c1ccccc1)c1ccccc1 | -14.2% (inactive) |
| CN(C)c1nc(=NCc2ccco2)ss1 | 5.2% (inactive) |
| C/C=C\C=N\NC(N)=S | -24.6% (inactive) |
| O=C(/C=N/O)c1c(-c2ccccc2)[nH]c(-c2ccccc2)c1-c1ccccc1 | 91% (active) |
| Cc1c2ccccc2c(CO)c2cc(F)c3ccccc3c12 | 31.9% (inactive) |
| O=C(O)Cc1cccc2c(=O)c3cccc([N+](=O)[O-])c3[nH]c12 | 65% (inactive) |
| Cc1ccc(SC2=C(N(C)C)C(=O)c3ccccc3C2=O)cc1 | 58.1% (inactive) |
| O=C1C(Cl)=C(Cl)C(=O)c2cc(Cl)c(Cl)cc21 | 88.2% (active) |
| CC1=C(C2CO2)C(=O)C(C)=C(C2CO2)C1=O (stereo unspecified) | 99.5% (active) |
| CCc1cc(CC)c(-c2ccco2)c(COC(=O)NC)c1 | 77.4% (active) |
| COC(=O)C(=O)N(c1cc(C)ccc1C)c1cc(C)ccc1C | 63.1% (inactive) |
| COC1=CC(=O)c2c(O)c3c(c(O)c2C1=O)C=C(C)OC3O (stereo unspecified) | 47.1% (inactive) |
| O=[N+]([O-])c1ccccc1NCCO | 28.8% (inactive) |
| CCCCCCCCCCCCCCCC[N+](C)(C)CC(=O)O | 88.4% (active) |
| S=C(SSSSC(=S)N1CCCCC1)N1CCCCC1 | 9.35% (inactive) |
| COC(O)C12OC3CO[Si](C(C)C)(C(C)C)O[Si](C(C)C)(C(C)C)OC3C1Oc1nc(=O)ccn12 (stereo unspecified) | 86.7% (active) |
| O=C(O)c1ccccc1C(c1ccccc1)c1ccccc1 | 74.3% (active) |
| OC(OC/C(I)=C(/I)COC(O)C(Cl)(Cl)Cl)C(Cl)(Cl)Cl (stereo unspecified) | 76.7% (active) |
| COC(C)(C)[C@@H]1CCCN1C1=C(C)C(=O)OC1 | 24.6% (inactive) |
| COc1ccc(-c2nc(C)[nH]c(=O)c2Cc2c(O)ccc3ccccc23)cc1 | 22% (inactive) |
| C1CCC(CCNCCC2CCCCC2)CC1 | 98.7% (active) |
| CC1=C(C)C1[N+](=O)[O-] | 24.4% (inactive) |
| COc1ccc2c(c1)OC(c1ccccc1O)CC2=O (stereo unspecified) | 20.7% (inactive) |
| CCN(CC)c1ccc(NC(CC(O)c2ccccc2)c2ccccc2)cc1 (stereo unspecified) | 51.5% (inactive) |
| COc1cc(/C=C/C(=O)c2ccc3ccccc3c2)cc(OC)c1OC | -5.35% (inactive) |
| C=CC(=C)OC | 69.9% (inactive) |
| O=C1OC(=O)c2ccc([N+](=O)[O-])c3cccc1c23 | 26.4% (inactive) |
| CCCOC(=O)CSC#N | 97.8% (active) |
| CCCCN(CCCC)CCCCCCNc1cc(OC)cc2cccnc12 | 98.1% (active) |
